# Rows were chosen to be rich in hits. Some 9.6% of all compounds tested hit in one or more screens of this group.
# bCat KO growth: beta-catenin-lacking colon tumor cell growth suppression | AID 818 | viability, % at 10 µM | HCT116 beta-catenin knockout viability, CellTiter-Glo, 60 h; active compounds read low | 140,000 compounds, 1.5% hits;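 active means viability at or under a set limit, the compound median less 4 SD, cut at about 6% in these data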
# Autophagy mod: alters autophagy in cells; MEF GFP-LC3 puncta imaging; test concentration mostly 10 µM; AID 463193; calls only at 10 µM (by protocol); 190,000 compounds, 0.98% hits;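 active means percentage of spot-positive cells more than 3 SD above its plate mean, without a fluorescence outlier flag or 80% toxicity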
# Lmaj promast: inhibitors of Leishmania major promastigote growth. Leishmania major promastigotes, resazurin fluorescence viability. inhibition, % at 10 µM. 200,000 compounds, 9% hits; in the data active means inhibition above about 50%;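 further: promastigotes grown with compound for 44 hours at 28 °C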
# Insulin prom inh: TRM-6 insulin promoter activity inhibition; AID 1273; inhibition, % at 2 µM; 130,000 compounds, 0.9% hits; TRM-6 cells (human fetal islet line), insulin promoter-eGFP reporter, imaging; reporter expression induced with tamoxifen;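 active means inhibition above the mean plus 3 SD, with well images judged a real hit on visual review, cut at about 60% in these data, passing the limit was not always enough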
# PTEN del growth: suppresses growth of cells with PTEN deletion; viability, % at 10 µM; HCT116 PTEN-null viability, CellTiter-Glo, 60 h; active compounds read low; 140,000 compounds, 1.2% hits;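 active means viability at or below a set limit, 4 SD under the median of all tested compounds, cut at about 3.7% in these data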;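 further: PTEN knockout HCT116 line with beta catenin targeted HCT116 as companion control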
# Insulin prom up: MIN6 insulin promoter up-regulation; MIN6 insulin promoter-GFP reporter, high-content imaging; active compounds read high; z-score at 5 µM; 190,000 compounds, 0.3% hits; AID 1625;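 active means z-score above 3 at 5 µM with at least 500 cells counted in the well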
# Hits are given with their value; n = inactive; u = inconclusive; x = no result given; + = active, no number.
SMILES,bCat KO growth,Autophagy mod,Lmaj promast,Insulin prom inh,PTEN del growth,Insulin prom up
CCN(C(=O)COc1cc(=O)n(C)c2ccccc12)c1cccc(Cl)c1,n,n,62,n,n,x
Cc1ccc(-n2c(-c3ccccc3)c[n+]3c2CCc2ccccc2-3)c(C)c1,x,n,100.5,n,x,u
CSc1ccc(/C=N/N2CCN(Cc3ccccc3)CC2)cc1,x,n,n,n,x,n
CCn1cc([N+](=O)[O-])c(C(=O)Nc2ccn(Cc3ccccc3)n2)n1,n,n,n,n,n,u
CCCN(CCC)CC(O)Cn1cc(/C=C/C(=O)c2cccs2)c2ccccc21 (centres undefined),1.2,n,64,n,1.3,n
Cc1ccccc1OCC(O)Cn1nnc2ccccc21 (centres undefined),n,+,n,n,n,n
O=C(N/N=C/c1ccccn1)c1ccc([N+](=O)[O-])cc1,x,n,55.0,n,x,n
O=C(c1ccc([N+](=O)[O-])s1)N1CCc2ccccc2C1,x,n,94.2,x,x,n
FC(F)Sc1ccc(-n2cc(-c3ccc(Cl)cc3)[n+]3c2CCC3)cc1,n,n,n,n,n,n
COc1ccc(O)c(C=Nc2cc(NC(C)=O)c(Cl)cc2Cl)c1,n,n,64.3,n,n,n
COc1ccc(-c2cc(C(=O)O)c3c(C)nn(-c4ccccn4)c3n2)cc1,n,n,n,n,n,n
CNc1ccc(Br)cc(C(=O)/C=C/c2cccc(OC)c2OC)c1=O,n,n,n,n,n,x
C[C@H](NC(=O)c1nc[nH]c1C(=O)N[C@@H](Cc1ccccc1)C(=O)OC(C)(C)C)C(=O)OC(C)(C)C,x,x,x,x,x,n
O=C(O)c1ccc(CSc2nnc(-c3ccncc3)n2-c2ccc(Cl)cc2)cc1,x,n,n,x,x,n
CCOC(=O)c1c(NC(=O)CN2C(=O)NC(C)(c3ccccc3)C2=O)sc(C)c1C (centres undefined),n,+,70,n,n,n
CC1=NNC(=O)C1CC(=O)N/N=C/C(Br)=C/c1ccccc1 (centres undefined),x,x,x,x,x,n
COc1ccc(-c2nsc(C(=O)N(c3ccc(F)cc3)C(C(=O)NC3CCCC3)c3ccc(OC)cc3)c2N)cc1 (centres undefined),n,n,90,x,n,n
Cc1nn(-c2ccccc2)c(C)c1/C=N/NC(=O)CSc1nnc(SCc2cccc3ccccc23)s1,n,n,96.7,n,n,n
CC(C)c1cccc(C(C)C)c1NC(=O)CCl,x,n,n,x,x,n
O=C(c1ccncc1)N1CCN(C(=O)c2cccs2)CC1,n,n,n,n,n,n
COc1ccc(CN(C(=O)/C=C/C(=O)c2ccc(OC)cc2O)C(C(=O)NC2CCCCC2)c2ccncc2)cc1 (centres undefined),n,n,78.4,n,n,n
COc1cccc(C(=O)NCC(c2cccnc2)N2CCN(c3ccccc3OC)CC2)c1 (centres undefined),n,x,88,x,n,x
CC(=O)Oc1ccc(Cn2cnc3cc4ccccc4cc32)cc1,n,n,57.7,n,n,x
COc1cccc(/C=N/Nc2nccnc2Cl)c1O,x,+,100,n,x,n
CC(=O)Nc1ccc2nc(NS(=O)(=O)c3ccc(C)cc3)sc2c1,x,n,n,x,x,n
SMILES,bCat KO growth,Autophagy mod,Lmaj promast,Insulin prom inh,PTEN del growth,Insulin prom up
O=C(c1ccc(=O)n(Cc2ccccc2)n1)N1CCN(C/C=C/c2ccccc2)CC1,n,n,n,n,n,n
Cn1nnnc1SCC(=O)N1c2ccccc2CCc2ccccc21,n,n,n,n,n,n
COc1ccc(-c2nnc(SCc3nnc(-c4ccccc4)o3)n2-c2ccccc2)cc1,n,n,n,n,n,n
CC(=O)N1SC(N)=NC1c1ccccc1 (centres undefined),n,n,n,n,n,n
Cc1cc(N2CCN(S(=O)(=O)c3ccc(Cl)c(Cl)c3)CC2)c2ccccc2n1,x,n,74,x,x,n
COc1cc(/C=N/NC(=S)Nc2cccc(S(=O)(=O)N(C)C)c2)ccc1O,n,n,67,n,n,n
CC1=Nc2ccccc2/C1=C\c1nc(-c2ccccc2)oc1O,n,n,n,x,n,n
CC(C)(C)OC(=O)N1CCCC1C(=O)NC(Cc1ccccc1)C(=O)O (centres undefined),n,n,n,n,n,n
COCCN(C(=S)Nc1c(C)cc(C)cc1C)C(C)c1cccs1 (centres undefined),x,n,97.9,n,x,n
CCOC(=O)N/N=C\c1ccc(OC(=O)c2ccc3c(c2)OCO3)cc1,x,+,n,n,x,n
CC1(OC(=O)CCc2ccccc2)C(=O)C=C2C=C(c3ccc(C#N)cc3)N(C3CCCCC3)C=C2C1=O (centres undefined),x,x,x,x,x,n
CN(c1ccccc1)S(=O)(=O)c1ccc(C(=O)Nc2nnc(-c3ccc(F)cc3)o2)cc1,n,n,n,x,n,n
C=CCc1ccccc1OCCn1ccnc1,n,n,n,n,n,n
COc1ccc(C(=O)COC(=O)c2ccc(OC)c(OC)c2)cc1OC,n,n,n,x,n,n
COc1cccc(OCCNC(=O)CSc2ccc(C(F)(F)F)cc2[N+](=O)[O-])c1,n,n,n,x,n,n
COc1ccc(C2CC(c3cccs3)=NN2S(C)(=O)=O)cc1 (centres undefined),x,x,x,x,x,n
Cc1cc(C(=O)CN2C(=O)NC3(CCCc4sccc43)C2=O)c(C)n1-c1ccc(Cl)cc1 (centres undefined),n,n,84,n,n,n
Cc1ccc2nc(NC(=O)C3CCN(S(=O)(=O)c4cccnc4)CC3)sc2c1,n,n,n,x,n,n
CCC(=O)N1CCN(c2ccc(NC(=S)NC(=O)c3ccc(OC)c([N+](=O)[O-])c3)cc2)CC1,x,n,53,x,x,n
Cc1nc2cc(-c3ccc(Cl)cc3)nn2c(NCCN(C)C)c1C,x,n,100.3,n,x,n
CCOc1ccc2nc(NC(=O)C3CCN(c4cnccn4)CC3)sc2c1,n,n,70,x,n,n
CCOC(=O)c1sc2nc3c(SCCC#N)cc(C(=O)c4cc(F)ccc4O)cn3c(=O)c2c1C,n,n,63,n,n,n
O=S(=O)(c1ccc(Cl)c(S(=O)(=O)N2CCCC2)c1)N1CCCC1,x,n,n,x,x,n
N#CCc1c(C#N)c(N)nc(N2CCCC(O)C2)c1C#N (centres undefined),x,n,n,n,x,n
Cc1cccc(C(=O)Nc2nnc(-c3cccnc3)o2)c1,x,n,65,n,x,n
SMILES,bCat KO growth,Autophagy mod,Lmaj promast,Insulin prom inh,PTEN del growth,Insulin prom up
COc1cc2[nH]c3c(N4CCN(c5ccc(Cl)cc5)CC4)ncnc3c2cc1OC,n,n,n,x,n,n
Cc1cccc(C(=O)Nc2oc(-c3ccccc3)cc2C#N)c1,n,n,n,n,n,n
COCCn1c(C)cc(C(=O)COC(=O)c2ccc[nH]c2=O)c1C,n,n,57,n,n,n
Cc1nc(-c2ccc(NC(=O)c3ccccc3Br)cc2)cs1,n,n,71,n,n,n
COc1ccc(NC(=O)N(C2CCCCC2)C(C)c2cccnc2)c(OC)c1 (centres undefined),n,n,82,x,n,n
CC(=O)c1ccc(NC(=O)c2ccc(CSc3ccccc3)o2)cc1,n,n,n,x,n,n
CC(C)c1nnc(NC(=O)c2c(O)c3cccc4c3n(c2=O)CCC4)s1,n,n,72,x,n,n
Cc1ccc2nc(C)cc(C(=O)N3CCCC(CO)(Cc4ccccc4C)C3)c2c1 (centres undefined),x,n,60.7,n,x,n
O=C1/C(=C/c2cccnc2)Sc2ccccc21,n,n,83.2,n,n,n
COc1ccccc1N1CCN(C(=O)CCNS(=O)(=O)c2ccc3c(c2)CCC(=O)N3)CC1,n,n,n,n,n,n
COc1ccc(S(=O)(=O)N(CC(C)C)CC(C)C)c2cccnc12,n,n,72,x,n,n
